According to PubChem BioAssay AID1159554 (Broad Institute, 2015):
Among all 94,000 compounds or so, about 2,100 (2.2%) were called active. No stated cut-off is given here; in the data, active means activity change below about -80%; inconclusive means no clear call, values can overlap the other calls; inactive means above that. This excerpt belongs to a sample that is enriched for actives.

Experiment: Dd2 malaria parasite growth inhibition – SYBR Green fluorescence, single dose replicates, primary screen (AID 1159554)
Details: P. falciparum Dd2 growth, 72 h, at 10 µM, hits give low values

Q: For `CCS(=O)(=O)N1CC2(C1)CN(S(=O)(=O)c1ccccc1)[C@H](CO)c1c2c2ccc(OC)cc2n1C`, which activity change is on record?
A: -29.8% (inactive)

Q: With `COc1ccc(NC(=O)N(C)C[C@H]2Oc3cc(C#CCN(C)C)ccc3S(=O)(=O)N([C@@H](C)CO)C[C@@H]2C)cc1` as the compound, how does the activity change read?
A: 7.25% (inactive)

Q: For `O=C(c1cccc(F)c1)N1C[C@H]2[C@@H](c3ccccc31)[C@@H](CO)N2C(=O)Cc1ccccc1`, which activity change is on record?
A: 0.269% (inactive)

Q: With `COc1ccc(NC(=O)Nc2ccc3c(c2)C(=O)N([C@H](C)CO)C[C@H](C)[C@@H](CN(C)S(=O)(=O)c2ccc(OC)cc2)OCCCC[C@H](C)O3)cc1` as the compound, how does the activity change read?
A: 0.392% (inactive)

Q: Which activity change does the source give for `COc1ccc2c3c([nH]c2c1)[C@H](CO)N(Cc1ccccc1)CC31CCN(C(=O)c2ccccn2)CC1` here?
A: -83.5% (active)

Q: With `COCC(=O)Nc1ccc2c(c1)C(=O)N(C)[C@@H]1CC[C@@H](CC(=O)NCc3cccc(F)c3)O[C@@H]1CO2` as the compound, how does the activity change read?
A: 5.24% (inactive)

Q: Which activity change does the source give for `Cc1noc(C)c1NC(=O)Nc1ccc2c(c1)CC(=O)N([C@H](C)CO)C[C@@H](C)[C@@H](CN(C)Cc1ccncc1)O2` here?
A: 3.85% (inactive)

Q: Which activity change does the source give for `COc1ccc2c3c(n(C)c2c1)[C@@H](CO)N(Cc1ccccc1)CC31CN(C(=O)C2CC2)C1` here?
A: -20.3% (inactive)

Q: Which activity change does the source give for `CCCN(C)C[C@H]1Oc2cc(C#CCC(C)C)ccc2S(=O)(=O)N([C@H](C)CO)C[C@H]1C` here?
A: -26.1% (inactive)

Q: Which activity change does the source give for `Cc1noc(C)c1S(=O)(=O)Nc1ccc2c(c1)C(=O)N([C@@H](C)CO)C[C@@H](C)[C@H](CN(C)C(=O)Nc1cccc3ccccc13)OCCCC[C@H](C)O2` here?
A: -39% (inactive)

Q: For `COc1ccc2c3c([nH]c2c1)[C@H](CO)N(Cc1cccc(F)c1)CC31CCN(Cc2ccccn2)CC1`, which activity change is on record?
A: -92.5% (active)

Q: With `CCC(=O)N1CC2(CN(Cc3cccnc3)C2)c2c(n(C)c3cc(OC)ccc23)[C@@H]1CO` as the compound, how does the activity change read?
A: -20.9% (inactive)

Q: For `CNC[C@H]1OCCCC[C@@H](C)Oc2ccc(NC(=O)Nc3ccc(C(F)(F)F)cc3)cc2C(=O)N([C@H](C)CO)C[C@H]1C`, which activity change is on record?
A: -82.5% (active)

Q: For `C[C@@H]1CN([C@@H](C)CO)C(=O)c2cccc(NS(=O)(=O)c3cccs3)c2O[C@H]1CN(C)Cc1ccncc1`, which activity change is on record?
A: 28.4% (inactive)

Q: For `C[C@@H]1CCCCO[C@@H](CN(C)Cc2ccc(C(F)(F)F)cc2)[C@@H](C)CN([C@H](C)CO)C(=O)c2cc(NC(=O)Nc3ccccc3)ccc2O1`, which activity change is on record?
A: 74.5% (inactive)

Q: With `CCCNC(=O)N1CC2(CCN(Cc3ccc(F)cc3)CC2)c2c([nH]c3cc(OC)ccc23)[C@@H]1CO` as the compound, how does the activity change read?
A: -77.7% (inactive)

Q: For `COc1cccc(CN(C)C[C@H]2OCc3ccccc3-c3c(n(C)c4ccccc34)C(=O)N([C@@H](C)CO)C[C@@H]2C)c1`, which activity change is on record?
A: -62% (inactive)

Q: Which activity change does the source give for `COc1cccc(CNC(=O)C[C@@H]2C=C[C@@H](NC(=O)C3CCC3)[C@@H](CO)O2)c1` here?
A: 37.9% (inactive)

Q: For `C[C@H]1CN([C@@H](C)CO)S(=O)(=O)c2ccc(C#Cc3ccccc3F)cc2O[C@@H]1CN(C)C(=O)c1ccc2c(c1)OCO2`, which activity change is on record?
A: -86.6% (active)

Q: With `CCC(=O)N1CC2(C1)CN(Cc1ccccc1Cl)[C@@H](CO)c1[nH]c3cc(OC)ccc3c12` as the compound, how does the activity change read?
A: -91.3% (active)

Q: With `C[C@H]1CN([C@@H](C)CO)S(=O)(=O)c2ccc(C#Cc3cccnc3)cc2O[C@H]1CN(C)C(=O)CN(C)C` as the compound, how does the activity change read?
A: -40.6% (inactive)

Q: With `O=C(N[C@@H]1C=C[C@@H](CC(=O)N2CCOCC2)O[C@H]1CO)c1ccccn1` as the compound, how does the activity change read?
A: 35.5% (inactive)

Q: With `C[C@@H]1CN([C@@H](C)CO)C(=O)c2cccc(NC(=O)c3ccc(-c4nccs4)cc3)c2O[C@H]1CN(C)Cc1ccc(Cl)c(Cl)c1` as the compound, how does the activity change read?
A: -90.3% (active)

Q: Which activity change does the source give for `Cc1ccc(-c2ccc3c(c2)O[C@@H](CN(C)C(=O)NC(C)C)[C@@H](C)CN([C@H](C)CO)S3(=O)=O)cc1` here?
A: -34.3% (inactive)

Q: For `COc1ccc(NC(=O)N(C)C[C@H]2OCCCC[C@H](C)Oc3ccc(NS(=O)(=O)c4ccc(Cl)cc4)cc3C(=O)N([C@@H](C)CO)C[C@H]2C)cc1`, which activity change is on record?
A: -68.7% (inactive)

Q: With `O=C(C[C@@H]1CC[C@@H]2[C@H](COC[C@@H](O)CN2C(=O)c2ccccc2F)O1)N1CCOCC1` as the compound, how does the activity change read?
A: 11.8% (inactive)

Q: With `C[C@H]1CN([C@@H](C)CO)C(=O)c2c(c3ccccc3n2C)-c2ccccc2CO[C@@H]1CN(C)C(=O)Nc1ccnc(N2CCOCC2)c1` as the compound, how does the activity change read?
A: -58.1% (inactive)

Q: With `COc1ccc2c3c([nH]c2c1)[C@H](CO)N(C(=O)c1ccccc1)CC31CCN(S(=O)(=O)c2cccs2)CC1` as the compound, how does the activity change read?
A: 23.2% (inactive)

Q: For `CN(C)CC#Cc1ccc([C@@H]2[C@H](CO)N3CCCCN(C(=O)Nc4ccc(F)cc4)C[C@@H]23)cc1`, which activity change is on record?
A: -18.7% (inactive)

Q: For `C[C@H](CO)N1C[C@H](C)[C@H](CN(C)Cc2ccc(Cl)c(Cl)c2)OCCCC[C@H](C)Oc2ccc(NC(=O)NC3CCCCC3)cc2C1=O`, which activity change is on record?
A: -14.4% (inactive)

Q: With `COc1ccc2c3c([nH]c2c1)[C@H](CO)N(CC1CC1)CC31CN(C(=O)Nc2cccc(F)c2)C1` as the compound, how does the activity change read?
A: -49.9% (inactive)

Q: Which activity change does the source give for `COc1ccc(-c2cnc3c(c2)C(=O)N([C@@H](C)CO)C[C@H](C)[C@@H](CN(C)C(=O)C2CC2)O3)cc1` here?
A: 13.9% (inactive)

Q: With `COc1ccccc1-c1ccc2c(c1)O[C@@H](CN(C)C)[C@H](C)CN([C@H](C)CO)S2(=O)=O` as the compound, how does the activity change read?
A: -28.9% (inactive)

Q: For `CO[C@H]1CN(C)C(=O)c2ccc(NC(=O)C3CC3)cc2OC[C@H](C)N(Cc2ccncc2)C[C@@H]1C`, which activity change is on record?
A: -31.5% (inactive)

Q: With `CCCN1C[C@H](C)[C@@H](OC)CN(C)C(=O)c2ccc(NC(=O)c3cnccn3)cc2OC[C@H]1C` as the compound, how does the activity change read?
A: 13.8% (inactive)

Q: With `COc1ccc2c3c([nH]c2c1)[C@H](CO)N(Cc1ccccc1Cl)CC31CN(C(=O)C2CC2)C1` as the compound, how does the activity change read?
A: -92.3% (active)

Q: For `CCCNC(=O)N[C@@H]1CC[C@@H](CCn2cc(C3CC3)nn2)O[C@@H]1CO`, which activity change is on record?
A: 12.3% (inactive)

Q: With `C[C@H]1CN([C@@H](C)CO)C(=O)Cc2cc(NC(=O)Nc3ccc4c(c3)OCO4)ccc2O[C@H]1CN(C)Cc1ccc(C(=O)Nc2ccccc2N)cc1` as the compound, how does the activity change read?
A: -81.3% (active)

Q: For `COc1ccc2c3c(n(C)c2c1)[C@H](CO)N(CC1CCCCC1)CC31CCN(Cc2nccs2)CC1`, which activity change is on record?
A: -91% (active)

Q: With `O=C(NCCN1CCCCC1)[C@@H]1N[C@@H]2c3ccc(-c4ccccc4)c(=O)n3C[C@@H]2[C@H]1CO` as the compound, how does the activity change read?
A: 50.6% (inactive)

Q: For `COc1ccc(S(=O)(=O)N2CCCCN3[C@H](C2)[C@H](c2ccc(C#CCC(C)C)cc2)[C@@H]3CO)cc1`, which activity change is on record?
A: 2.68% (inactive)

Q: For `Cc1noc(C)c1NC(=O)Nc1ccc2c(c1)C(=O)N([C@H](C)CO)C[C@H](C)[C@H](CN(C)Cc1ccc(Oc3ccccc3)cc1)O2`, which activity change is on record?
A: -39.9% (inactive)

Q: With `C[C@H](CO)N1C[C@H](C)[C@@H](CN(C)Cc2ccc(C(=O)Nc3ccccc3N)cc2)Oc2c(NC(=O)C3CC3)cccc2C1=O` as the compound, how does the activity change read?
A: -57.7% (inactive)

Q: For `COc1cccc(-c2cn(CC[C@@H]3CC[C@@H](NC(C)=O)[C@@H](CO)O3)nn2)c1`, which activity change is on record?
A: -3.98% (inactive)

Q: With `CCCC#Cc1ccc2c(c1)O[C@@H](CN(C)C(=O)c1ccccc1F)[C@H](C)CN([C@H](C)CO)S2(=O)=O` as the compound, how does the activity change read?
A: -85.1% (active)

Q: For `Cc1ccc(S(=O)(=O)Nc2ccc3c(c2)C(=O)N([C@H](C)CO)C[C@H](C)[C@H](CN(C)Cc2ccc(C(=O)Nc4ccccc4N)cc2)OCCCC[C@@H](C)O3)cc1`, which activity change is on record?
A: -83.6% (active)

Q: With `O=C(Nc1ccc(F)cc1)N1CCCCN2[C@H](CO)[C@H](c3ccc(C#Cc4ccccc4)cc3)[C@H]2C1` as the compound, how does the activity change read?
A: -83.4% (active)

Q: For `CC(C)NC(=O)N(C)C[C@@H]1OCCCC[C@@H](C)Oc2ccc(NC(=O)Cc3ccccc3)cc2C(=O)N([C@H](C)CO)C[C@H]1C`, which activity change is on record?
A: -13.3% (inactive)

Q: With `CC(C)CC#Cc1ccc2c(c1)O[C@H](CN(C)Cc1ccccc1F)[C@@H](C)CN([C@@H](C)CO)S2(=O)=O` as the compound, how does the activity change read?
A: -84.7% (active)

Q: For `O=C(C[C@H]1CC[C@H]2[C@@H](COC[C@@H](O)CN2CC2CCOCC2)O1)NCc1ccc(Cl)cc1`, which activity change is on record?
A: -4.66% (inactive)

Q: Which activity change does the source give for `CNC[C@@H]1OCCCC[C@H](C)Oc2ccc(NC(=O)Nc3ccccc3)cc2C(=O)N([C@H](C)CO)C[C@H]1C` here?
A: 31% (inactive)

Q: With `Cc1ccc(S(=O)(=O)Nc2ccc3c(c2)C(=O)N([C@H](C)CO)C[C@H](C)[C@@H](CN(C)Cc2ccccc2)OCCCC[C@H](C)O3)cc1` as the compound, how does the activity change read?
A: 30% (inactive)

Q: For `COc1ccc(NC(=O)N(C)C[C@H]2OCCCC[C@H](C)Oc3ccc(NC(=O)Nc4ccc(C(F)(F)F)cc4)cc3C(=O)N([C@@H](C)CO)C[C@@H]2C)cc1`, which activity change is on record?
A: -39.3% (inactive)

Q: Which activity change does the source give for `C[C@H](CO)N1C[C@H](C)[C@@H](CN(C)CC2CC2)OCCCC[C@H](C)Oc2ccc(NC(=O)Nc3ccccc3)cc2C1=O` here?
A: 3.68% (inactive)

Q: With `CC(C)NC(=O)Nc1ccc2c(c1)C(=O)N([C@@H](C)CO)C[C@H](C)[C@H](CN(C)S(=O)(=O)c1ccc(Cl)cc1)OCCCC[C@H](C)O2` as the compound, how does the activity change read?
A: -79.5% (inactive)

Q: Which activity change does the source give for `COc1ccc2c3c([nH]c2c1)[C@H](CO)N(C(=O)C1CCC1)CC31CCN(Cc2cccc(F)c2)CC1` here?
A: -43.8% (inactive)

Q: Which activity change does the source give for `C[C@@H]1CN([C@@H](C)CO)C(=O)c2cccc(NC(=O)c3ccc(-c4nccs4)cc3)c2O[C@@H]1CN(C)Cc1ccncc1` here?
A: -15.6% (inactive)

Q: With `CCC(=O)N(C)C[C@H]1Oc2cc(/C=C/c3ccccc3)ccc2S(=O)(=O)N([C@H](C)CO)C[C@@H]1C` as the compound, how does the activity change read?
A: -32.1% (inactive)
